Sampled rows, rich in hits. Any-hit rate of the full collection: about 2.1%.
PAX8 inh HTS: lowers PAX8-driven luciferase in RMG-I cells. RMG-I TPO-luciferase reporter, SteadyGlo, 24 h. AID 652154. 360,000 tested, 1.2% active. inhibition, % at 12.6 µM;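 active means mean replicate inhibition at least 60% with every replicate also reaching 60%; inconclusive means only one of the two criteria is met; inactive means mean below 60% and not all replicates reaching 60%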;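 further: luciferase light reporting Pax8 driven TPO promoter activity; plate controls were median of neutral control wells for no effect and mitoxantrone controls for full effect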
EBV LMP1 NFkB: reduces LMP1-driven NF-kappaB luciferase signal | LMP1-induced NF-kappaB luciferase reporter cells, luminescence | inhibition, % at 12.5 µM | 350,000 tested, 0.69% active | AID 504558; in the data active means inhibition above about 41%; inconclusive means no clear call, values can overlap the other calls;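 further: 0% = neutral control wells and 100% = reference inhibitor control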
aSyn 5UTR inh: 5' untranslated region of α-synuclein, MLPCN primary screen; alpha-synuclein 5'UTR reporter, inhibitor activity; inhibition, % (tested at 7.5 µM); 300,000 tested, 0.82% active; AID 1813; in the data active means inhibition above about 60%; inconclusive means no clear call, values can overlap the other calls;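 further: H4 neuroglioblastoma cells stably carrying SNCA 5'UTR luciferase fusion; 0% = DMSO wells and 100% = positive control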
Shn3 inh set2: Schnurri-3 reporter inhibition in Clone20 osteoblasts. Clone20 osteoblast Shn3 3'UTR firefly luciferase, 24 h. inhibition, % at 12.5 µM. 360,000 tested, 0.52% active. AID 588674;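 active means mean inhibition of at least 75% with every replicate also reaching 75%; inconclusive means mean inhibition at least 75% but some replicate below; inactive means mean inhibition below 75%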;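 further: 0% = median of neutral control wells and 100% = pilot-screen positive control compound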
MITF TRPM1 inh: reduces MITF-dependent TRPM1 promoter luciferase signal | SK-MEL-5 TRPM1 promoter luciferase, 24 h | inhibition, % at 12.5 µM | 330,000 tested, 0.83% active | AID 488899;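 active means mean inhibition across replicates of 60% or more, whatever share of single replicates reaches that level; inconclusive means some that reach 60%, reason not given; inactive means mean inhibition across replicates below 60%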
* = called active by the depositor; ? = inconclusive; . = no result given.

SMILES	PAX8 inh HTS	EBV LMP1 NFkB	aSyn 5UTR inh	Shn3 inh set2	MITF TRPM1 inh
COc1ccc(N2CCN(C(=O)COC(=O)CCc3ccccc3)CC2)cc1	77*	-2	.	3	1
O=C1C=C(N2CCOCC2)C2(CCCCC2)O1	8	-4	13	15	13
Fc1ccc(CSc2ccc(-c3ccco3)nn2)cc1	131*	-15	-153	-76	-54
COc1ccc(/C=C2\SC(=S)N(CCC(=O)NCCCn3ccnc3)C2=O)cc1	-17	11	54	-10	3
S=C(Nc1cccnc1)Nc1cccc2cnccc12	9	4	66*	-14	8
CN(C)CC1CCC/C(=C\c2ccc(OC(=O)/C=C/c3ccc(Cl)c(Cl)c3)cc2)C1=O (stereo not drawn)	9	-1	.	7	2
Cc1cc(Oc2ccc(Cl)cc2)nc(-c2ccccn2)n1	4	2	6	6	3
CC(C)c1ccccc1-n1c(SCC(=O)N2CCc3ccccc3C2)nc2ccccc2c1=O	7	-2	24	96*	18
C[C@H](CO)N1C[C@H](C)[C@H](CN(C)Cc2ccncc2)Oc2ccc(NC(=O)Nc3cccc4ccccc34)cc2CC1=O	42	.	.	.	.
CCN1CCN(Cc2ccc(NC(=O)c3ccc(C)c(NC(=O)c4nccnc4N)c3)cc2C(F)(F)F)CC1	5	57*	6	36	5
Cc1cccc(Oc2ccc(N)cc2)c1	.	-16	2	-14	1
CC1CC(C)CN(S(=O)(=O)c2ccc(NC(=O)CCN3C(=O)C4CC=CCC4C3=O)cc2)C1 (stereo not drawn)	2	72*	.	-17	7
COc1cc([C@@H]2c3cc4c(cc3[C@@H](O[C@@H]3O[C@@H]5CO[C@@H](C)O[C@H]5[C@H](O)[C@H]3O)[C@H]3COC(=O)[C@H]23)OCO4)cc(OC)c1O	28	70*	39	81	17
CSc1nc(C)cc(NC(N)=O)n1	.	6	1	4	-12
O=C(CSc1nnc(CNC(=O)c2c(F)cccc2Cl)o1)Nc1ccc2c(c1)OCO2	-7	1	20	-6	3
NC(CCc1ccccc1)c1csc(NC(=O)Nc2ccccc2Oc2ccccc2)n1 (stereo not drawn)	16	.	.	96*	.
CCOc1ccc(N(CC(=O)NN=C2CCN(C)CC2)S(=O)(=O)c2ccc(Br)cc2)cc1	-1	1	0	15	1
CC(C)NC(=O)Nc1ccc2c(c1)C(=O)N([C@H](C)CO)C[C@H](C)[C@@H](CN(C)C(=O)Nc1ccc(C(F)(F)F)cc1)OCCCC[C@@H](C)O2	-1	.	.	.	.
COc1cc(C(=O)NNC(=O)c2ccc(NC(=O)C(C)(C)C)cc2)cc(OC)c1OC	-23	0	6	-6	-13
COc1cc(C)c(C(=O)CC(=O)c2c(C)cc(OC)cc2C)c(C)c1	17	.	72*	84	.
COc1ccc(C2=NN(C(=O)CSC3=NN4CCCC(=O)N=C4S3)C(c3cccc(OC)c3OC)C2)cc1 (stereo not drawn)	3	77*	-6	1	10
C/C=C/c1ccc([C@@H]2[C@H](CO)N(C(=O)Cc3ccncc3)[C@H]2CNC(C)=O)cc1	13	.	.	.	.
O=C(Nc1nnc(-c2ccccc2)o1)NC1CCCCC1	-78	68*	-80	-35	25
Nc1ccc(-c2ncc(-c3ccccc3)o2)cc1	-33	28	86*	44	58
COc1ccccc1NC(=S)N(Cc1ccco1)Cc1cc2cc(C)c(C)cc2[nH]c1=O	28	4	91*	9	24
SMILES	PAX8 inh HTS	EBV LMP1 NFkB	aSyn 5UTR inh	Shn3 inh set2	MITF TRPM1 inh
C[C@@H]1CCCCO[C@@H](CN(C)Cc2ccc(C(=O)O)cc2)[C@@H](C)CN([C@H](C)CO)C(=O)c2cc(NC(=O)c3ccccc3)ccc2O1	10	.	.	.	.
COc1ccc(-c2cc(C(F)(F)F)n3nc(C(=O)N4CCOCC4)nc3n2)cc1	.	44*	.	7	-1
O=C(Nc1nnc(SCc2ccc(F)cc2)s1)C1CC(=O)N(c2ccc3c(c2)OCCO3)C1 (stereo not drawn)	1	8	-18	12	3
O=C(O)CSCC(=O)NCc1ccccc1Cl	5	-11	-4	-12	-3
CC(=O)c1ccc(NC(=O)c2ccc3snnc3c2)cc1	-158	-11	-119	-82	-84
COC(=O)C(CC#Cc1ccc2c(c1)[C@]1(C(=O)N2)[C@H](c2ccc(OCCO)cc2)N2[C@H](c3ccccc3)[C@H](c3ccccc3)OC(=O)[C@H]2[C@@H]1C(=O)N1CCN(c2ncccn2)CC1)C(=O)OC	-22	.	.	.	.
C[C@H](CO)N1C[C@H](C)[C@H](CN(C)Cc2ccc(C(F)(F)F)cc2)OCCCC[C@H](C)Oc2ccc(NC(=O)c3ccccc3)cc2C1=O	90*	.	.	.	.
COc1ccc(NC(=O)Nc2ccc3c(c2)C(=O)N([C@H](C)CO)C[C@H](C)[C@@H](CN(C)Cc2ccc(C(F)(F)F)cc2)OCCCC[C@H](C)O3)cc1	50	.	.	.	.
Cc1cc(C(=O)Nc2ccc3c(c2)C(=O)N(C)[C@H]2CC[C@@H](CC(=O)NCc4ccc(-c5ccccc5)cc4)O[C@H]2CO3)no1	91*	.	.	.	.
